# PubChem BioAssay (EPA / NIEHS)
# Results filed as inconclusive are left out. The source made the active and inactive calls. How the source made its calls: active means hit-call score of the fitted dose curve at least 0.9, where 1 is the maximum; inconclusive means response in the unintended direction; inactive means score below 0.9.
# How the values were obtained:
# [1] = biological target: human Vascular Endothelial Growth Factor Receptor 1 (VEGFR1), FLT1 (gene 2321) (UniProt P17948); assay: NVS_ENZ_hVEGFR1: NovaScreen (NVS) Enzymatic Assay for human Vascular Endothelial Growth Factor Receptor 1 (VEGFR1) (AID 2283226)
# How it was run: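 Cell-free assay of recombinant human VEGFR1 kinase with substrate, measured 1 h after dosing; fluorescence with electrophoretic mobility-shift separation of substrate and product, referenced to DMSO; primary screen at 25 uM in duplicate, actives then run in concentration series.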
# [2] = biological target: rabbit Imidazoline 2 Central (I2C), CKB (gene 100009085) (UniProt P00567); assay: NVS_ENZ_rabI2C: NovaScreen (NVS) Enzymatic Assay for rabbit Imidazoline 2 Central (I2C) (AID 2283228)
# How it was run: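 Rabbit brain membranes, cell-free; readout by filter-based scintillation counting 1.5 hours after dosing, loss of signal vs DMSO. Initial duplicate test at 25 uM, then concentration-response with 50 uM top concentration.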
# [3] = biological target: human Vascular Endothelial Growth Factor Receptor 2 (VEGFR2), KDR (gene 3791) (UniProt P35968); assay: NVS_ENZ_hVEGFR2: NovaScreen (NVS) Enzymatic Assay for human Vascular Endothelial Growth Factor Receptor 2 (VEGFR2) (AID 2283230)
# How it was run: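 Cell-free recombinant VEGFR2 kinase, fluorescent substrate with electrophoretic mobility-shift separation; read 1 h after dosing. Screened at 25 uM in duplicate, hits to concentration-response up to 50 uM; loss-of-signal versus DMSO.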
# [4] = biological target: human Sirtuin 2 (SIRT2), SIRT2 (gene 22933) (UniProt Q8IXJ6); assay: NVS_ENZ_hSIRT2: NovaScreen (NVS) Enzymatic Assay for human Sirtuin 2 (SIRT2) (AID 2283217)
# How it was run: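 Cell-free recombinant human SIRT2, fluorescent substrate with product separated by electrophoretic mobility shift, 1 hr. Screened in duplicate at 25 uM; hits rerun singly in concentration-response up to 50 uM, relative to DMSO.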
# [5] = biological target: human SRC Proto-Oncogene, Non-receptor Tyrosine Kinase (SRC), SRC (gene 6714) (UniProt P12931); assay: NVS_ENZ_hSRC: NovaScreen (NVS) Enzymatic Assay for human SRC Proto-Oncogene, Non-receptor Tyrosine Kinase (SRC) (AID 2283223)
# How it was run: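 Cell-free kinase activity assay with fluorescent substrate, product separated by electrophoretic mobility shift, read 1 h after dosing. Duplicate single point at 25 uM, then concentration-response up to 50 uM; loss of signal versus DMSO.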
# [6] = biological target: human Tropomyosin Receptor Kinase A (TRKA), NTRK1 (gene 4914) (UniProt P04629); assay: NVS_ENZ_hTrkA: NovaScreen (NVS) Enzymatic Assay for human Tropomyosin Receptor Kinase A (TRKA) (AID 2283224)
# How it was run: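 Recombinant human TrkA activity read after 1 h by fluorescence with electrophoretic mobility shift separating substrate and product. Primary screen in duplicate at 25 uM; actives were rerun in concentration-response up to 50 uM. Loss of signal versus DMSO.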
# [7] = biological target: human Tyrosine Protein Kinase Receptor Tie-2 (Tie2), TEK (gene 7010) (UniProt Q02763); assay: NVS_ENZ_hTie2: NovaScreen (NVS) Enzymatic Assay for human Tyrosine Protein Kinase Receptor Tie-2 (Tie2) (AID 2283225)
# Experimental: (§1) NVS_ENZ_hTie2 is a biochemical, single-readout assay that uses extracted gene-proteins in a cell-free assay. Measurements were taken 1 hour after chemical dosing in a 384-well plate.NVS_ENZ_hTie2 is one of one assay component(s) measured or calculated from the NVS_ENZ_hTie2 assay. It is designed to make measurements of enzyme activity, a form of enzyme reporter, as detected with fluorescence intensity signals by Fluorescence and electrophoretic mobility shift technology.Data from the assay component NVS_ENZ_hTie2 was analyzed into 1 assay endpoint. This assay endpoint, NVS_ENZ_hTie2, was analyzed in the positive analysis fitting direction relative to DMSO as the negative control and baseline of activity. Using a type of enzyme reporter, loss-of-signal activity can be used to understand changes in the enzymatic activity as they relate to the gene TEK. Furthermore, this assay endpoint can be referred to as a primary readout, because this assay has produced multiple assay endpoints where this one serves a enzymatic activity function. To generalize the intended target to other relatable targets, this assay endpoint is annotated to the kinase intended target family, where the subfamily is receptor tyrosine kinase.
# (§2) Binding assays used specific radioligands (tritiated, iodinated) with non-radioactive competitive displacement ligands in agonist or antagonist protocols (as indicated) and various reference compounds and inhibitors to titrate specific binding to receptors and transporters. Most enzyme assays (CYPs, kinases, phosphatases, proteases, HDACs) used recombinant protein and specific substrates (fluorescence mostly, some colorimetric and radioactive) and inhibitors, followed by a biochemical separation of substrate and product. All assays for the biochemical HTS were initially run in duplicate at a single concentration (10 uM for CYP450 assays and 25 uM for all others). Assay-chemical combinations meeting a pre-defined threshold (e.g., 30% inhibition and other criteria defined below) were then run in singleton concentration-response format with maximum concentration of 20 uM for CYPs and 50 uM for all others. Each assay was run with positive and negative controls, and concurrent controls on every plate. The follow-up (secondary) screen tested active chemical-pairs in concentration series, as well as a few additional assays not tested in the primary screen, some selected negative inactives, and several cases re-run in the concentration series for confirmatory purposes.
# [8] = biological target: human Vascular Endothelial Growth Factor Receptor 3 (VEGFR3), FLT4 (gene 2324) (UniProt P35916); assay: NVS_ENZ_hVEGFR3: NovaScreen (NVS) Enzymatic Assay for human Vascular Endothelial Growth Factor Receptor 3 (VEGFR3) (AID 2283229)
# How it was run: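 Cell-free recombinant VEGFR3 kinase reaction with fluorescent substrate, read 1 h after dosing by electrophoretic mobility shift separation of substrate and product. Single-concentration duplicate screen at 25 uM, then concentration-response up to 50 uM; loss of activity versus DMSO.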
# [9] = biological target: human Sirtuin 3 (SIRT3), SIRT3 (gene 23410) (UniProt Q9NTG7); assay: NVS_ENZ_hSIRT3: NovaScreen (NVS) Enzymatic Assay for human Sirtuin 3 (SIRT3) (AID 2283222)
# Experimental: as §1, with “NVS_ENZ_hSIRT3” for “NVS_ENZ_hTie2”, “plate.NVS_ENZ_hSIRT3” for “plate.NVS_ENZ_hTie2”, “NVS_ENZ_hSIRT3,” for “NVS_ENZ_hTie2,”, “SIRT3.” for “TEK.”, “hydrolase” for “kinase”, “protein deacetylase.” for “receptor tyrosine kinase.”
# as §2
# [10] = biological target: human Sirtuin 1 (SIRT1), SIRT1 (gene 23411) (UniProt Q96EB6); assay: NVS_ENZ_hSIRT1: NovaScreen (NVS) Enzymatic Assay for human Sirtuin 1 (SIRT1) (AID 2283219)
# How it was run: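 Cell-free recombinant SIRT1 with a fluorescent substrate; substrate and product separated by electrophoretic mobility shift and read by fluorescence intensity, 1 h after dosing. Primary screen at 25 uM in duplicate; hits re-run in concentration-response up to 50 uM, relative to DMSO.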
# Chain of human Vascular Endothelial Growth Factor Receptor 2 (VEGFR2), KDR (gene 3791) (P35968 whole entry, looked up): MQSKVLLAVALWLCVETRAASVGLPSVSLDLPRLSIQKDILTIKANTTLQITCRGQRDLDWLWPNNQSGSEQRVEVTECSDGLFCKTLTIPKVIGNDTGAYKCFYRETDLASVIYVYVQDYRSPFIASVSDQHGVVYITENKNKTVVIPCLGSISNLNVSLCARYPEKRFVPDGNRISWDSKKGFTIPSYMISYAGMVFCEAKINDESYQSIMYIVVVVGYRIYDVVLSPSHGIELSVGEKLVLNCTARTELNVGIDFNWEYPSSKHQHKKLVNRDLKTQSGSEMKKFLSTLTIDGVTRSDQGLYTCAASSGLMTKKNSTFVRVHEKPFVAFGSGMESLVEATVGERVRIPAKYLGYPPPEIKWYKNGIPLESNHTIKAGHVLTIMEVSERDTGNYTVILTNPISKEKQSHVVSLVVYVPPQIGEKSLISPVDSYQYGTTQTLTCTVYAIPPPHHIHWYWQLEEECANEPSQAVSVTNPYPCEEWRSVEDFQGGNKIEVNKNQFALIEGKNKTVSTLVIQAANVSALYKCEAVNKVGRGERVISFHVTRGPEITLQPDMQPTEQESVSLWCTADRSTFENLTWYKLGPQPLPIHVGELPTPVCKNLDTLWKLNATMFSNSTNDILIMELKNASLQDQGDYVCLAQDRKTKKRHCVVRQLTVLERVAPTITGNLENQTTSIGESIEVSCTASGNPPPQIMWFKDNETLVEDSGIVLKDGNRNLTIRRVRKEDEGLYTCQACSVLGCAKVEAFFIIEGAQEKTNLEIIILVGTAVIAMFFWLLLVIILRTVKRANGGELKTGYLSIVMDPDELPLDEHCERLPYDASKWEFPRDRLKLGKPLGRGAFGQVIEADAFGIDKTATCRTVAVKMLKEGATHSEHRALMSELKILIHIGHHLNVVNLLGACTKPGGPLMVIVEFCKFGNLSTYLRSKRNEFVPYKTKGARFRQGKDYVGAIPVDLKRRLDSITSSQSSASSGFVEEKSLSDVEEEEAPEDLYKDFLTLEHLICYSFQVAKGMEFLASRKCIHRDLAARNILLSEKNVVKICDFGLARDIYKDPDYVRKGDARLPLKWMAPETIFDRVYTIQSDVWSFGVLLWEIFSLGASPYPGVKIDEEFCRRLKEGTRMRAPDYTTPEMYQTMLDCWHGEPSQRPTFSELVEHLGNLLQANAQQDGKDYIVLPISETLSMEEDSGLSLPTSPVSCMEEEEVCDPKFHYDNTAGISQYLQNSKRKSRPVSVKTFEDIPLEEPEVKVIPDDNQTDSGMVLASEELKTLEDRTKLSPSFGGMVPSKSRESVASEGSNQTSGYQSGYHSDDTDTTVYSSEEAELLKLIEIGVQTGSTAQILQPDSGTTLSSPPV
# Chain of human Vascular Endothelial Growth Factor Receptor 3 (VEGFR3), FLT4 (gene 2324) (P35916 whole entry, looked up): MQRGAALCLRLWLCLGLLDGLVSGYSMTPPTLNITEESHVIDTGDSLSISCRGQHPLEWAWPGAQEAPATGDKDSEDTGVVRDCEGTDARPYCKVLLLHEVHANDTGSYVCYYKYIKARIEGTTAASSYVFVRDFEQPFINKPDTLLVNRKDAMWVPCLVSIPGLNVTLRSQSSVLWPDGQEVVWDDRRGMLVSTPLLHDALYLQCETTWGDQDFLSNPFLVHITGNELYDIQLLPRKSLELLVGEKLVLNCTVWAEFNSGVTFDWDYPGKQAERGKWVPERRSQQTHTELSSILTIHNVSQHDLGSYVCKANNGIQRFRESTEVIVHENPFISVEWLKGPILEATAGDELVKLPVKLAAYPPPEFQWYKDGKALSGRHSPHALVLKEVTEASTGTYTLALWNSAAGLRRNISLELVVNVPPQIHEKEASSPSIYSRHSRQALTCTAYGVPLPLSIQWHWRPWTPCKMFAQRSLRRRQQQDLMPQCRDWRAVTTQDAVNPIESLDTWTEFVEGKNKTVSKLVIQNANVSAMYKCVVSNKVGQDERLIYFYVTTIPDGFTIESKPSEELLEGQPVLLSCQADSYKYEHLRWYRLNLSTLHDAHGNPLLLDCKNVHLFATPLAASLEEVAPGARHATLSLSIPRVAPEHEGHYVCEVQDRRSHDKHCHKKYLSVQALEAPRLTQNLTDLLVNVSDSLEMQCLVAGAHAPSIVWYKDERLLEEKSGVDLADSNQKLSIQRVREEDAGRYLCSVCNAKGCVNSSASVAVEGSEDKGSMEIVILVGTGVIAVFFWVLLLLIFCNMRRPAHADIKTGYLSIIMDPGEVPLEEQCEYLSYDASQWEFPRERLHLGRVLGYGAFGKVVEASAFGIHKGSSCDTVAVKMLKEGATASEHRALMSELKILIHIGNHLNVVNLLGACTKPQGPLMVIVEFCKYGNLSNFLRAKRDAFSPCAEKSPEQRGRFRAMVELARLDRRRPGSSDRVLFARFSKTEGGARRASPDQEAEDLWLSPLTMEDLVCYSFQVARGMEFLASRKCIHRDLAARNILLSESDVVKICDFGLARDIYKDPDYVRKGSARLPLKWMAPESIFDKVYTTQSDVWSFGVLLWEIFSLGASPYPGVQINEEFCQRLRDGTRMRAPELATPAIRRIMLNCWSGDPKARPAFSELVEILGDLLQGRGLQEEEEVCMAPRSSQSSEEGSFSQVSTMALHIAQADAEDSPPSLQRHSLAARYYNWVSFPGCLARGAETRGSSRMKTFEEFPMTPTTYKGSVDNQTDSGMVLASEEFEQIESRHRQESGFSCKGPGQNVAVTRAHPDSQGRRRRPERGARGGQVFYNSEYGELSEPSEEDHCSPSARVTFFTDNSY
# Chain of human Sirtuin 3 (SIRT3), SIRT3 (gene 23410) (Q9NTG7 whole entry, looked up): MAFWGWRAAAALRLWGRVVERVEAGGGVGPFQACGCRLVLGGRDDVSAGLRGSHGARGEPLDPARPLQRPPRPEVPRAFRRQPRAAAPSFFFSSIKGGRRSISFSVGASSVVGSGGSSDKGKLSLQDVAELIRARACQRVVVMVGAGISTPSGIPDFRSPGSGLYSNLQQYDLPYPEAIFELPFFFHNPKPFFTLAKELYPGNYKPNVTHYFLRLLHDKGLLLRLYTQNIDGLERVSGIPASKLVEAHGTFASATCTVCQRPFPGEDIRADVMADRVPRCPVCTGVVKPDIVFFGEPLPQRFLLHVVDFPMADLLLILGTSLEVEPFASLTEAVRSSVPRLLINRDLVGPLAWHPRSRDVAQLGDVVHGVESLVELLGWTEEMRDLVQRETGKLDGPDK
# Chain of human Vascular Endothelial Growth Factor Receptor 1 (VEGFR1), FLT1 (gene 2321) (P17948 whole entry, looked up): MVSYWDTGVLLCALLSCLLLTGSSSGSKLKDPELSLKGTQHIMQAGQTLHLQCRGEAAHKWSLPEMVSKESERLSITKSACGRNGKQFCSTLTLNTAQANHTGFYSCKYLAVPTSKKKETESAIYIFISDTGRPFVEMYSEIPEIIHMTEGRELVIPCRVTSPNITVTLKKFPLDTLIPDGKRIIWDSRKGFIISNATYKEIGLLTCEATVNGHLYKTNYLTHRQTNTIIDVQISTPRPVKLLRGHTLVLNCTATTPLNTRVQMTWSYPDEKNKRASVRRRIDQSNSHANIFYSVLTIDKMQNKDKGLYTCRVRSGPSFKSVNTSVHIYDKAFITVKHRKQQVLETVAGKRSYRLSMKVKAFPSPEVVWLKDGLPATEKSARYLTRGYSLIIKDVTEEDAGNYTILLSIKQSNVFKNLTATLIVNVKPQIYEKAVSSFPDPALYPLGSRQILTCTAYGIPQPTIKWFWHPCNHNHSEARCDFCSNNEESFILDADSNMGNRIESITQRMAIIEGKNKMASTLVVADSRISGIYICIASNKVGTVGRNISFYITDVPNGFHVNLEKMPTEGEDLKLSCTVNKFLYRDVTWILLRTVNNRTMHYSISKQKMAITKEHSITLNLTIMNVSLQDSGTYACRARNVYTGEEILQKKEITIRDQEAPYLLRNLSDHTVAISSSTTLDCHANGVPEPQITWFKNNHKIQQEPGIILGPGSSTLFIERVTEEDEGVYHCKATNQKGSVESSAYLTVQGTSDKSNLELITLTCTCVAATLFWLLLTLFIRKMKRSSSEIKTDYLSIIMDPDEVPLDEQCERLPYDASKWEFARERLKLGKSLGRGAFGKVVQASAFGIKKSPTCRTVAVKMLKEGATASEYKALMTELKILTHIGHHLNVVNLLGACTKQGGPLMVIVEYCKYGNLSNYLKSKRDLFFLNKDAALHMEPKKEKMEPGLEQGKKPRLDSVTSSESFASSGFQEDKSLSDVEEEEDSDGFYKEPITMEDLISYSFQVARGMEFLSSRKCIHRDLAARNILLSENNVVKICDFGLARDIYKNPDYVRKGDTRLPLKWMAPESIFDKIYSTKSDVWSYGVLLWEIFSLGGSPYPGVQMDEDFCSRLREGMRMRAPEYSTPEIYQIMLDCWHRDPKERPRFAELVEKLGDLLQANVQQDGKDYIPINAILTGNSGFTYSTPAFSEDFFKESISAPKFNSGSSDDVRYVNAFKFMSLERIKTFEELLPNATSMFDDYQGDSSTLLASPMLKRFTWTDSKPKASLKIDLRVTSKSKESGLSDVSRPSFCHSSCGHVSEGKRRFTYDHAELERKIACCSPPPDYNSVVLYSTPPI
# Chain of human Sirtuin 2 (SIRT2), SIRT2 (gene 22933) (Q8IXJ6 whole entry, looked up): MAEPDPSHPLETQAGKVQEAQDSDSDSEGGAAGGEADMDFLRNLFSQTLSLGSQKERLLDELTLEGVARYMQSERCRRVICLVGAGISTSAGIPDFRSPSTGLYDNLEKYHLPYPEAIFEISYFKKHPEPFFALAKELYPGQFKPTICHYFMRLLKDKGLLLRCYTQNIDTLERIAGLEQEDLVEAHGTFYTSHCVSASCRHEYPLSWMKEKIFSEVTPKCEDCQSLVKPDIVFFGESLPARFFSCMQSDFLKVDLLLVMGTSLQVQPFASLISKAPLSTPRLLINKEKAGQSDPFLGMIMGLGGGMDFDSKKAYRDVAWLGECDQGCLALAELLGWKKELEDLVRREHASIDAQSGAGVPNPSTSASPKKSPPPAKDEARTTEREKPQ
structure (smiles),measurement,setting,value
ClC1=C(Cl)[C@]2(Cl)[C@@H]3[C@@H]4C[C@@H]([C@H]5O[C@@H]45)[C@@H]3[C@@]1(Cl)C2(Cl)Cl,outcome,[1],inactive
CCCCCCCCCC[N+](C)(C)CCCCCCCCCC,AC50,[2],11.8 µM (active)
same,AC50,[3],26 µM (active)
CC(C)C(=O)OCC(C)(C)C(OC(=O)C(C)C)C(C)C (stereo not drawn),outcome,[1],inactive
Cc1cccc([N+](=O)[O-])c1,outcome,[4],inactive
CC1=C2C[C@H]3[C@@H](CC=C4C[C@@H](O)CC[C@@]43C)[C@@H]2CC[C@]12O[C@@H]1C[C@H](C)CN[C@H]1[C@H]2C,outcome,[5],inactive
same,outcome,[6],inactive
same,outcome,[7],inactive
same,outcome,[8],inactive
same,outcome,[3],inactive
CCOC(=O)C(O)(c1ccc(Cl)cc1)c1ccc(Cl)cc1,outcome,[3],inactive
ClC(Cl)=C(c1ccc(Cl)cc1)c1ccc(Cl)cc1,outcome,[3],inactive
CCCCCCOC(=O)c1ccccc1C(=O)OCCCCCC,outcome,[4],inactive
Cc1cc2c3c(c1)C(c1ccccc1)=N[C@@H](NC(=O)c1ccncc1)C(=O)N3CC2,outcome,[4],inactive
same,outcome,[9],inactive
same,outcome,[7],inactive
CCCN(CCC)N=O,outcome,[9],inactive
same,outcome,[6],inactive
same,outcome,[7],inactive
same,outcome,[3],inactive
Clc1ccc(C(c2ccccc2Cl)C(Cl)(Cl)Cl)cc1 (stereo not drawn),outcome,[7],inactive
same,outcome,[8],inactive
same,outcome,[3],inactive
c1cc2ccc3cccc4ccc(c1)c2c34,outcome,[10],inactive
same,outcome,[9],inactive
same,outcome,[8],inactive
Oc1ccc(C(c2ccc(O)cc2)(C(F)(F)F)C(F)(F)F)cc1,AC50,[4],25 µM (active)
same,AC50,[10],38.7 µM (active)
same,AC50,[9],42.9 µM (active)
same,AC50,[7],36.3 µM (active)
CCC(C)c1cc([N+](=O)[O-])cc([N+](=O)[O-])c1O (stereo not drawn),outcome,[3],inactive
CN(C)c1nc(=O)n(C2CCCCC2)c(=O)n1C,AC50,[2],9.76 µM (active)
O=C(O)C(F)(F)C(F)(F)C(F)(F)C(F)(F)C(F)(F)F,outcome,[8],inactive
CC(C)(c1ccccc1)c1ccc(O)cc1,outcome,[3],inactive
O=S(=O)(O)C(F)(F)C(F)(F)C(F)(F)C(F)(F)C(F)(F)C(F)(F)F,AC50,[4],11.4 µM (active)
same,outcome,[10],inactive
same,outcome,[7],inactive
same,outcome,[3],inactive
O=C(O)C(F)(F)C(F)(F)C(F)(F)C(F)(F)C(F)(F)C(F)(F)C(F)(F)C(F)(F)F,outcome,[10],inactive
same,outcome,[6],inactive
same,AC50,[7],6.63 µM (active)
same,outcome,[1],inactive
same,outcome,[8],inactive
